Among the data in PubChem BioAssay AID624330 (Southern Research Specialized Biocontainment Screening …, 2012) are inhibition values, retold here.

SMILES strings stand for the structures. Out of some 340,000 compounds screened, about 2,100 (0.62%) were called active.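 Rule for the calls: active = first-screen hits whose inhibition reached a set limit at any dose in the follow-up dose series; inconclusive = inhibition above the set first-screen limit but never retested; inactive = the rest.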 A selection follows. Entries with a potency or affinity are not part of this list.

The assay deals with Rac GTPase-activating protein 1 (Homo sapiens) (UniProt Q9H0H5). In words: MgcRacGAP GTPase-activating activity inhibitors, confirmation, biochemical, ADP Hunter fluorescence, primary and confirmatory (AID 624330).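 Note: fluorescence reports GDP produced by GAP-driven GTP hydrolysis.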 Particulars: MgcRacGAP-stimulated Rac1 GTP hydrolysis, at 30 µM, stronger effect = higher value, GST-tagged Rac1 F28L mutant substrate.
Sequence of Rac GTPase-activating protein 1 (Homo sapiens) (Q9H0H5 whole entry, looked up): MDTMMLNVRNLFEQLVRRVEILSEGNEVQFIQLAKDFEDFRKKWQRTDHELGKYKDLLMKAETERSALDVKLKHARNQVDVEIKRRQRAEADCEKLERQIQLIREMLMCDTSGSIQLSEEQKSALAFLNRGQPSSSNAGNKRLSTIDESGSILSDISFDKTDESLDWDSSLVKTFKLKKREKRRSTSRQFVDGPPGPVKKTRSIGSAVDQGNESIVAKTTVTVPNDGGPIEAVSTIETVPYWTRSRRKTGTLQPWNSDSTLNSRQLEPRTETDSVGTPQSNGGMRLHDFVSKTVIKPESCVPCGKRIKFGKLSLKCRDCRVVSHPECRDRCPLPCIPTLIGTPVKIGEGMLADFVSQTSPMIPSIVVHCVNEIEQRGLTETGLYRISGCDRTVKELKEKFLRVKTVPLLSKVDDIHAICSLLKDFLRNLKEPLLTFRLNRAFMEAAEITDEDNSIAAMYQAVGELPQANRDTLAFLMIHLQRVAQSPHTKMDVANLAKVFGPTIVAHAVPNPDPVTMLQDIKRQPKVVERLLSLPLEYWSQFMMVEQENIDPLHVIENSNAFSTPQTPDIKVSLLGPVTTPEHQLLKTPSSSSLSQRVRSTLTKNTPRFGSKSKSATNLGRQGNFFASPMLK
Broadly, the inhibition is the relative decrease from the control value, in per cent. As for `O=C1Nc2ccccc2C1=Nc1ccc(F)cc1`, the inhibition is 6.47% (inactive).

As for `Cc1ccc(N=C2C(=O)Nc3ccccc32)cc1C`, the inhibition is 1.21% (inactive).

`COc1cccc(NC(=O)C(c2ccccc2)N2CCNC(=O)C2)c1` (stereo unspecified): the inhibition was -3.03% (inactive).

Take `CN(CC(=O)Nc1c(Cl)cccc1Cl)C(=O)Cc1ccc2c(c1)CCC2`: the inhibition is 4.3% (inactive).

In the case of `COc1ccc(/C=C/c2ccc3ccccc3[n+]2C)cc1OC`, the inhibition is -0.83% (inactive).

As for `CC[n+]1c(/C=C/c2ccc(OC(C)=O)c(OC)c2)ccc2ccccc21`, the inhibition was 27% (inactive).

Turning to `O=C(/C=C/Nc1ccc(F)cc1)c1cccs1`, the inhibition was 8.26% (inactive).

On to `Cc1ccc(N/C=C/C(=O)c2cccs2)cc1`, for which the inhibition was 1.9% (inactive).

`COc1ccc(C)cc1N(CC(=O)Nc1cccnc1)S(=O)(=O)c1ccc(C)cc1`: the inhibition is 3.72% (inactive).

Turning to `O=C(CCSc1nnc(-c2ccco2)o1)Nc1ccc(Cl)cc1`, the inhibition was 5.12% (inactive).

Consider `Cc1ccc(S(=O)(=O)N2CCOCC2)cc1C(=O)NC1CCCC1`, for which the inhibition was 6.35% (inactive).

For `NC(=S)N/N=C/c1ccccc1O`, the inhibition was 10.3% (inactive).

`COC(=O)c1cccc(/C=N/NC(N)=S)c1O`: the inhibition is 14.2% (inactive).

Take `COc1ccc(N(C(C)=O)S(=O)(=O)c2cc(OC)ccc2OC)cc1`: the inhibition is 12.7% (inactive).

As for `COc1ccc(C(=O)N2CCN(c3ncccn3)CC2)cc1`, the inhibition was 0.88% (inactive).

Take `COc1ccc(N2CCN(c3ccc(N)cc3C#N)CC2)cc1`: the inhibition is 27.6% (inactive).

Consider `COc1ccnc(N2CCN(c3ccccc3)CC2)c1C#N`, for which the inhibition was 8.98% (inactive).

Take `COc1cccc(N2CCN(c3ncccn3)CC2)c1`: the inhibition is 5.71% (inactive).

On to `COc1ccc(C(=O)NCC(=O)OCc2ccc(Br)cc2)cc1`, for which the inhibition is 11.1% (inactive).

As for `CC(c1nccs1)N(C)C(=O)CCc1nnc(Cc2c[nH]c3ccccc23)o1` (stereo unspecified), the inhibition is 11.5% (inactive).

As for `O=C1/C(=C/c2ccc(O)cc2)SC(=S)N1CC1CCCO1` (stereo unspecified), the inhibition was 31.1% (inactive).

Consider `COC(=O)C1=C(C)N(CC2CCCO2)C(=O)C1` (stereo unspecified), for which the inhibition is 4.38% (inactive).

Consider `O=C(N/N=C/c1ccc(-c2ccccc2C(=O)O)o1)c1cccs1`, for which the inhibition is 11.8% (inactive).

`COc1ccc(-c2noc(-c3ccccc3C(=O)NCc3ccco3)n2)cc1`: the inhibition is 8.25% (inactive).

As for `CCCNC(=O)CN1CCN(c2cc3ccccc3c(Cl)n2)CC1`, the inhibition was 4.31% (inactive).

Regarding `Cc1cccc(Oc2nc(-c3ccccn3)nc3ccccc23)c1`, the inhibition was 11.2% (inactive).

Regarding `CC(=O)Nc1ccc(Oc2nc(C(F)(F)F)nc3ccccc23)cc1`, the inhibition was 11.9% (inactive).

Take `CC(C)(C)S(=O)(=O)N1C[C@@H]2CC/C=C\C/C(c3ccccc3)=C\2[C@H]1CCO`: the inhibition was 6.06% (inactive).

Take `C=C1CCN([C@@H](CC(C)C)C(=O)NCc2ccc(OC)cc2)S(=O)(=O)c2ccccc21`: the inhibition is 13.2% (inactive).

On to `COc1ccc2ccccc2c1C1NC(=O)NC(C)=C1[N+](=O)[O-]` (stereo unspecified), for which the inhibition is 1.63% (inactive).

On to `C[n+]1c(/C=C/c2ccc3c(c2)OCO3)ccc2ccccc21`, for which the inhibition is -4.73% (inactive).

Consider `CC[n+]1c(/C=C/c2ccc(OC)c(OC)c2)ccc2ccccc21`, for which the inhibition was 11.3% (inactive).

Take `CC[n+]1c(/C=C/C=C/N(C(C)=O)c2ccccc2)sc2ccccc21`: the inhibition was 23.1% (inactive).

In the case of `CN(CCCS(=O)(=O)[O-])c1ccc(/C=C/c2ccc3ccccc3[n+]2C)cc1`, the inhibition is 9.16% (inactive).

As to `CCN(CC)c1ccc(/C=C/c2ccc3ccc(OC)cc3[n+]2CC)cc1`, the inhibition was 12.8% (inactive).

Turning to `CN(C)c1ccc(/C=C/c2nc3ccccc3s2)cc1`, the inhibition is 13.3% (inactive).

With `COc1ccccc1N1CCN(C(=O)C(=O)c2cn(CC(=O)N3CCCCCC3)c3ccccc23)CC1`, the inhibition is 4.2% (inactive).

Regarding `Cc1ccc2oc(=O)c3cnn(CC(=O)N(CCCN4CCOCC4)Cc4ccco4)c3c2c1`, the inhibition was 5.12% (inactive).

As for `CCCN(CCC)CCNC(=O)CCC(=O)Nc1ccc2nc(N3CCN(C)CC3)cc(C)c2c1`, the inhibition was 26.7% (inactive).

Take `CCCCNC(=O)CCC(=O)Nc1ccc2nc(N3CCN(C)CC3)cc(C)c2c1`: the inhibition is 11.9% (inactive).

As for `CCN(C(=O)CN1C(=O)c2ccc([N+](=O)[O-])cc2C1=O)C1CCCCC1`, the inhibition was -1.26% (inactive).

In the case of `COc1cccc(OCC(O)CNC2CCCC2)c1` (stereo unspecified), the inhibition was -1.44% (inactive).

For `CCC(CC)CN1C(Nc2ccccc2)=NC[C@@H]1C`, the inhibition was 1.3% (inactive).

For `C=CCc1cc(/C=C2/NC(=O)N(CC(=O)OC)C2=O)cc(OC)c1O`, the inhibition was 10.1% (inactive).

As for `NC(=O)NC(=O)CSc1nc(C2CCCCC2)n(-c2ccccc2)n1`, the inhibition was 3.47% (inactive).

As to `O=C(CSc1nc(C2CCCCC2)n(-c2ccccc2)n1)NCC(F)(F)F`, the inhibition is 8.72% (inactive).

As for `O=C(Nc1nccs1)C1CC(=O)N(CCc2ccc(F)cc2)C1` (stereo unspecified), the inhibition was 6.31% (inactive).

In the case of `Nc1nonc1-n1nnc(C(=O)N/N=C/c2cccc(Cl)c2)c1CN1CCCCCC1`, the inhibition was 3.77% (inactive).

On to `C=CCOC1COC2C(OCC=C)COC12` (stereo unspecified), for which the inhibition is 3.53% (inactive).

In the case of `Cc1ccc(OCCCCNC(C)c2ccccc2)c(C)c1` (stereo unspecified), the inhibition was 28.7% (inactive).

As to `CC(=O)NCCOc1cccc2ccccc12`, the inhibition is -4.94% (inactive).

On to `c1ccc(CCNCCOc2ccccc2)cc1`, for which the inhibition was 17.6% (inactive).

As for `COc1ccc(OCCCNCCc2ccccc2)cc1`, the inhibition was 4.94% (inactive).

Consider `Cc1ccc(S(=O)(=O)N2CC=C(C(=O)NCc3ccccc3)CC2)cc1`, for which the inhibition was 6.07% (inactive).

On to `CC(=O)c1ccc(NC(=O)C[n+]2ccccc2)cc1`, for which the inhibition is 10.2% (inactive).

Take `CCOc1ccc(CCNC(=O)COC(=O)c2cc(OC)c(OC)cc2[N+](=O)[O-])cc1OCC`: the inhibition was -1.41% (inactive).

As to `Cc1ccc(NC(=O)CN(C)Cc2nc3ccccc3c(=O)[nH]2)c(Br)c1`, the inhibition is 4.68% (inactive).

As to `CCOc1cc2nc(-c3ccc(OC)c(OC)c3)nc(NCCCN3CCOCC3)c2cc1OC`, the inhibition was 18.4% (inactive).

Take `COCCNc1nc(=S)[nH]c2cc(OC)c(OC)cc12`: the inhibition was 15.3% (inactive).

On to `COCCCNc1nc2cc(OC)c(OC)cc2c2nc(-c3ccccc3)nn12`, for which the inhibition is 2.71% (inactive).

As to `CCOCCCNCc1ccc(OC)c(OC)c1`, the inhibition is 13.9% (inactive).

As to `CCCCn1c(N)c(N(CC(C)C)C(=O)CCNC(=O)c2ccccc2Cl)c(=O)[nH]c1=O`, the inhibition is 6.4% (inactive).

For the compound `CCOc1cc(C(=S)N2CCOCC2)ccc1OS(=O)(=O)c1ccc(OC)cc1`, the inhibition was 3.51% (inactive).

As for `C[C@@H]1CN([C@H](C)CO)C(=O)CCCn2nncc2CO[C@H]1CN(C)S(=O)(=O)c1ccc2ccccc2c1`, the inhibition was 12.9% (inactive).

On to `CCCCNC(=O)Cn1cnc2c(cnn2-c2ccc(C)cc2)c1=O`, for which the inhibition was 6.17% (inactive).

Consider `Clc1nssc1=Nc1ccccc1`, for which the inhibition was 13.8% (inactive).

`Clc1ccc(N=c2ssnc2Cl)cc1`: the inhibition was 14.7% (inactive).

For the compound `O=C(N/N=C/c1ccc([N+](=O)[O-])o1)c1cc(-c2cccc(Br)c2)nc2ccccc12`, the inhibition is -2.15% (inactive).

Turning to `Cn1c(=Nc2ccc(N3CCOCC3)cc2)ccc2ccccc21`, the inhibition is 16.1% (inactive).

For the compound `C/C(=N\N=c1/sc2ccccc2n1C)c1ccc(N2CCOCC2)cc1`, the inhibition was 6.81% (inactive).

As to `O=[N+]([O-])c1cccc(-c2ccc(C(=S)N3CCN(c4ccc(F)cc4)CC3)o2)c1`, the inhibition is 5.79% (inactive).

Consider `CN(C)c1ccc2nsnc2c1[N+](=O)[O-]`, for which the inhibition is 7.42% (inactive).

With `Cc1ccc2nsnc2c1NC(=O)c1ccc([N+](=O)[O-])cc1`, the inhibition is 14.4% (inactive).

As for `Brc1ccc(-c2cn3c(n2)SCC3)cc1`, the inhibition was 15.1% (inactive).

Regarding `Cc1ccc(-c2cn3c(n2)SCC3)cc1`, the inhibition was 14.4% (inactive).

Turning to `CCCCNc1c(-c2ccc(SC3CCCCC3)c(OC)c2)nc2ccc(C)cn12`, the inhibition was 2.06% (inactive).

As for `O=C(Nc1ncccn1)C1c2ccccc2Oc2ccccc21`, the inhibition was 2.37% (inactive).

Regarding `COc1ccc2nnc(-c3ccccc3)n2n1`, the inhibition is 10.9% (inactive).

Take `COC(=O)c1ccc(Oc2ccc3nnc(C)n3n2)cc1`: the inhibition was -0.14% (inactive).

As for `CC(=O)Nc1ccc2sc(NC(=O)CN3CCOCC3)nc2c1`, the inhibition is 7.43% (inactive).

Take `CCCCc1cc(=O)oc2cc(OCC(=O)Nc3ccccn3)ccc12`: the inhibition was 11.4% (inactive).

Regarding `CSc1nc(=O)n2cccc(C)c2n1`, the inhibition is 0.29% (inactive).

Turning to `Cc1ccn2c(=O)cc(C)nc2c1`, the inhibition is -1.02% (inactive).

For `Fc1ccc(-c2nnc3ccccn23)cc1`, the inhibition was 0.86% (inactive).

As to `Cc1ccn2c(C(C)O)nnc2c1` (stereo unspecified), the inhibition is 11.7% (inactive).

Regarding `Cc1cccn2c(N)c(-c3ccccc3)nc12`, the inhibition was 7.39% (inactive).

As for `c1ccn2c(Cc3nnc4ccccn34)nnc2c1`, the inhibition is 3.25% (inactive).

Regarding `O=C(CCC(=O)N1CCOCC1)NCCc1ccccc1`, the inhibition is 0.87% (inactive).

Take `CCN(CC(=O)Nc1ccc(NC(C)=O)cc1)C(=O)c1ccc2c(c1)S(=O)(=O)N=C1CCCCCN12`: the inhibition was 1.15% (inactive).

Take `CCOc1ccccc1NC(=S)N1CCCCCC1`: the inhibition was 5.32% (inactive).

For the compound `CCOC(=O)/C(C#N)=C1/C=Cc2ccccc2N1CC`, the inhibition is 12.8% (inactive).

For the compound `CCOC(=O)C(C#N)=C1CCN(Cc2ccccc2)CC1`, the inhibition was 11.1% (inactive).

As to `CCOC(=O)/C(C#N)=C1/C=CN(Cc2ccccc2)C=N1`, the inhibition is 6.15% (inactive).

As for `CCCCN1C(=O)/C(=C(/C#N)C(N)=O)c2ccccc21`, the inhibition is 10.6% (inactive).

Take `Cc1ccc(C(=O)NC(NCc2ccco2)C(Cl)(Cl)Cl)cc1` (stereo unspecified): the inhibition is 2.01% (inactive).

In the case of `O=C(NCCCN1CCCC1)c1ccc2c(c1)N(Cc1ccccc1)CCS2`, the inhibition was -3.35% (inactive).

With `O=C(COC(=O)CCc1c[nH]c2ccccc12)NCc1ccccc1`, the inhibition was 4.56% (inactive).

Consider `COCCNC(=S)N(Cc1cc2cc(C)ccc2n2nnnc12)C1CCCC1`, for which the inhibition is 1.01% (inactive).

On to `COc1ccc(C(=O)NC(=S)N(C)Cc2ccccc2)cc1Br`, for which the inhibition was 3.69% (inactive).

Consider `Cc1nc2scc(C)n2c(=O)c1S(=O)(=O)N1CCN(c2ccccc2)CC1`, for which the inhibition was 1.78% (inactive).

`Cc1nc2scc(C)n2c(=O)c1S(=O)(=O)N1CCN(c2ccc(F)cc2)CC1`: the inhibition was 5.64% (inactive).
